Experiment [1] deals with Bile acid receptor (Homo sapiens) (UniProt Q96RI1). In words: ATG_FXR_TRANS: Attagene TRANS-FACTORIAL HepG2 Assay for Farnesoid X Receptor (FXR) (AID 2282979).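 Note: hits raise reporter mRNA above DMSO so AC50 marks FXR activation.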 The conditions noted are these: HepG2 Attagene TRANS FXR-GAL4 reporter transcription. The method, boiled down: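 Chimeric FXR-GAL4 activity in transiently transfected human HepG2 liver cells is scored as induction of reporter mRNA after 24 h of dosing. Detection uses RT-PCR with fluorescent labelling and capillary electrophoresis, with DMSO serving as baseline.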
Chain of Bile acid receptor (Homo sapiens) (Q96RI1 whole entry, looked up, the tested form may be a part): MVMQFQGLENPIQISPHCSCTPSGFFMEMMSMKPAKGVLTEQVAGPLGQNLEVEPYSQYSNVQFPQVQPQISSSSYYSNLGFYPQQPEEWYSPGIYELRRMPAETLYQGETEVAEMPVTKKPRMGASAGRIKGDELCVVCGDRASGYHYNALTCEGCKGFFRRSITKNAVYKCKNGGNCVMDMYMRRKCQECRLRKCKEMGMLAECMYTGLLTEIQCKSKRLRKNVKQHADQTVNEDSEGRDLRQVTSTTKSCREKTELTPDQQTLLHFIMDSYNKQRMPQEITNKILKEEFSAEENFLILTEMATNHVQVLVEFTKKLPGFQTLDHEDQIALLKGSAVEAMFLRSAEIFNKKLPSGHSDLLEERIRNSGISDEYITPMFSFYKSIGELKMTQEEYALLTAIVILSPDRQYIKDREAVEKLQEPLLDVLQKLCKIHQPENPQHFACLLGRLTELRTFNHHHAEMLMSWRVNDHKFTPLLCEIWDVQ

Experiment [2] addresses Oxysterols receptor LXR-alpha (Homo sapiens) (UniProt Q13133). In words: ATG_LXRa_TRANS: Attagene TRANS-FACTORIAL HepG2 Assay for human Liver X Receptor alpha (LXRa) (AID 2282980). The conditions noted are these: HepG2 Attagene TRANS reporter, LXRa transactivation. A digest of the protocol:
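Transient HepG2 transfectants, 24 h dosing, RT-PCR/CE mRNA reporter quantitation; gain-of-signal vs DMSO.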

For experiment [3], the target named is Oxysterols receptor LXR-beta (Homo sapiens) (UniProt P55055). In words: ATG_LXRb_TRANS: Attagene TRANS-FACTORIAL HepG2 Assay for human Liver X Receptor beta (LXRb) (AID 2282981). Conditions: HepG2 Attagene TRANS GAL4-LXRb reporter, mRNA. The method, boiled down:
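Gain-of-signal mRNA reporter endpoint, DMSO as negative control. Transiently transfected HepG2 cells carrying the NR-Gal4 chimera and GAL4-UAS reporter units were treated 24 h; transcripts quantified by RT-PCR and capillary electrophoresis fluorescence.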

Experiment [4] is described as follows: ATG_M_06_TRANS: Attagene TRANS-FACTORIAL HepG2 Assay for M06 Transcription Factor (Internal Marker) (AID 2282983). Conditions: HepG2 Attagene TRANS M06 internal marker reporter. A digest of the protocol: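 Measured by capillary electrophoresis of fluorescently labelled RT-PCR products, this endpoint reflects reporter mRNA in HepG2 cells harbouring exogenous NR-GAL4 reporter constructs after 24 h exposure, with DMSO as baseline.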

Experiment [5] in a line: ATG_M_32_TRANS: Attagene TRANS-FACTORIAL HepG2 Assay for M32 Transcription Factor (Internal Marker) (AID 2282984).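 Note: transcript level of a background control reporter unit measured by RT-PCR and capillary electrophoresis.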 Conditions: HepG2 Attagene TRANS M32 internal marker reporter. The method, boiled down: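 Capillary electrophoresis of 6-FAM-labelled reporter fragments gives the signal; data fitted for gain over DMSO negative control. Source: HepG2 cells bearing transient multiple reporter transcription units, 24 h exposure.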

In experiment [6] the target is Nuclear receptor subfamily 4 group A member 2 (Homo sapiens) (UniProt P43354). The experiment is described as follows: ATG_NURR1_TRANS: Attagene TRANS-FACTORIAL HepG2 Assay for human Nuclear Receptor Related Protein 1 (NURR1) (AID 2282985). The conditions noted are these: HepG2 Attagene TRANS reporter, mRNA readout. The method, boiled down: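 HepG2 / transient MRTU transfection / 24 h compound exposure / RT-PCR + CE fluorescence of reporter mRNA / gain-of-signal vs DMSO.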
Chain of Nuclear receptor subfamily 4 group A member 2 (Homo sapiens) (P43354 whole entry, looked up): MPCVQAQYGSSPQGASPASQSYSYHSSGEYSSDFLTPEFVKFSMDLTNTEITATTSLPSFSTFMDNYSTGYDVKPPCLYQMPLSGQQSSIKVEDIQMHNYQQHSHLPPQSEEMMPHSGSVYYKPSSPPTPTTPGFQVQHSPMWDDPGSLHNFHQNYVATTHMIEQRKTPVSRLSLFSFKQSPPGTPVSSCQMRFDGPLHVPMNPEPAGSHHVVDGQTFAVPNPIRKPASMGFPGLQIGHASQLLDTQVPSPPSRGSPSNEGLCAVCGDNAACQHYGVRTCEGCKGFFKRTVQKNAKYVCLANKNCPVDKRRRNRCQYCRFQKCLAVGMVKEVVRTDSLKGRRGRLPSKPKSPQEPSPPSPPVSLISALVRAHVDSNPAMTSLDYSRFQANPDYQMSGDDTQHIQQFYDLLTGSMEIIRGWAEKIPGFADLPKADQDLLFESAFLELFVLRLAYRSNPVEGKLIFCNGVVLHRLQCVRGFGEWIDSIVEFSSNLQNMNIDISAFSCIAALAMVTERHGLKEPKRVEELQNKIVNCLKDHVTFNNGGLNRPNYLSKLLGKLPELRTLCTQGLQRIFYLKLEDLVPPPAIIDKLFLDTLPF

Experiment [7] concerns the target Transcriptional activator Myb (Homo sapiens) (UniProt P10242). In words: ATG_Myb_CIS: Attagene CIS-FACTORIAL HepG2 Assay for human Myeloblastosis (Myb) Proto-Oncogene Transcription Factor (AID 2282986; active = hit-call score of the fitted dose curve at least 0.9, where 1 is the maximum; inactive = score below 0.9). Conditions: HepG2 Attagene CIS-FACTORIAL Myb reporter transcription; actives raise or lower the signal. A digest of the protocol:
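HepG2, transient MRTU transfection (cis-element promoters, endogenous TF activity), 24 h compound exposure. Readout: reporter mRNA via RT-PCR, 6-FAM labeling, HpaI digest, capillary electrophoresis. Gain/loss fit vs DMSO.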

In experiment [8] the target is Nuclear respiratory factor 1 (Homo sapiens) (UniProt Q16656). In words: ATG_NRF1_CIS: Attagene CIS-FACTORIAL HepG2 Assay for human Nuclear Respiratory Factor 1 (NRF1) Orphan Gene (AID 2282987; active = hit-call score of the fitted dose curve at least 0.9, where 1 is the maximum; inactive = score below 0.9). Conditions: HepG2 NRF1 cis-element reporter, Attagene multiplex; actives raise or lower the signal. A digest of the protocol: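 Endogenous NRF1-driven reporter transcription measured in transiently transfected human HepG2 liver cells. Readout: reporter mRNA by RT-PCR and capillary electrophoresis with fluorescence detection, 24 h post-dosing. Gain or loss of signal fitted relative to DMSO baseline.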
Chain of Nuclear respiratory factor 1 (Homo sapiens) (Q16656 whole entry, looked up): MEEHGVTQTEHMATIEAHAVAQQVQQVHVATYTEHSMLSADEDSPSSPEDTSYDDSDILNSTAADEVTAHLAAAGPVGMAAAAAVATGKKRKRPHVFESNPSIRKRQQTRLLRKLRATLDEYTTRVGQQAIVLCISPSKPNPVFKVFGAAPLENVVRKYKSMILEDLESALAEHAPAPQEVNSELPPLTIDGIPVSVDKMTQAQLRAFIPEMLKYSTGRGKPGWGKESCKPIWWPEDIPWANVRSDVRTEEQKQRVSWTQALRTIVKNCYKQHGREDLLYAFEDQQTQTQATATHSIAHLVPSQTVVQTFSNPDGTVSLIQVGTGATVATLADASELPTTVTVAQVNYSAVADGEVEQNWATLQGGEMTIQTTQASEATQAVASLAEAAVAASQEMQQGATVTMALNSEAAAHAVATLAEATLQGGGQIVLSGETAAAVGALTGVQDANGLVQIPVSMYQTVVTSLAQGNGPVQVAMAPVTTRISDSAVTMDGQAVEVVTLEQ

Experiment [9] can be described thus: ATG_NFI_CIS: Attagene CIS-FACTORIAL HepG2 Assay for human Nuclear Factor I (NFI) (AID 2282989; active = hit-call score of the fitted dose curve at least 0.9, where 1 is the maximum; inactive = score below 0.9). Conditions: HepG2 cis-regulatory reporter, NFI response element transcription; actives raise or lower the signal. The method, boiled down:
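HepG2 cells transiently transfected with cis-element-driven multiplexed reporter transcription units, dosed for 24 h. Reporter mRNA quantified by RT-PCR, fluorescent labelling, HpaI digestion and capillary electrophoresis; bidirectional fit versus DMSO baseline.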

Experiment [10] concerns the target Hepatocyte nuclear factor 4-alpha (Homo sapiens) (UniProt P41235). In words: ATG_HNF4a_TRANS: Attagene TRANS-FACTORIAL HepG2 Assay for human Hepatocyte Nuclear Factor 4 alpha (HNF4a) (AID 2282982). The conditions noted are these: HepG2 HNF4a transactivation reporter, mRNA readout. A digest of the protocol: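 Gain-of-signal mRNA induction, relative to DMSO vehicle, was read after 24 h compound treatment of HepG2 cells bearing transfected GAL4-UAS reporters. Detection used RT-PCR, 6-FAM primer extension and capillary electrophoresis.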

Inconclusive results are not listed. Calls of active or inactive are those of the source. Rule for the calls, unless noted: active = hit-call score of the fitted dose curve at least 0.9, where 1 is the maximum; inconclusive = response in the unintended direction; inactive = score below 0.9.

Usually AC50 stands for the concentration giving half of the maximal activity seen.

Chain of Oxysterols receptor LXR-beta (Homo sapiens) (P55055 whole entry, looked up, the tested form may be a part): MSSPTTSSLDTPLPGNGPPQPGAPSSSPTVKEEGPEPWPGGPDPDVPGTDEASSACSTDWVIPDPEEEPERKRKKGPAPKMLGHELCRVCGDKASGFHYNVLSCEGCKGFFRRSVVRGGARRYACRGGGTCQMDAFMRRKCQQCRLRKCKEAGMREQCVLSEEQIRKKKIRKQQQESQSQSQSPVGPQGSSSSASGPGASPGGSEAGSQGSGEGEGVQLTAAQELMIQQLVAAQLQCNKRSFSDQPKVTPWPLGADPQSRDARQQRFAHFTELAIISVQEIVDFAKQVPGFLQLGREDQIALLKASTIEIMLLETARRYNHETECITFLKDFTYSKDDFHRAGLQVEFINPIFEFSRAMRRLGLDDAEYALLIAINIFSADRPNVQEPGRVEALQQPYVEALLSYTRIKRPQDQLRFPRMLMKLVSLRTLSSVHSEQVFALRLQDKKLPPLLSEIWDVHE
Chain of Transcriptional activator Myb (Homo sapiens) (P10242 whole entry, looked up): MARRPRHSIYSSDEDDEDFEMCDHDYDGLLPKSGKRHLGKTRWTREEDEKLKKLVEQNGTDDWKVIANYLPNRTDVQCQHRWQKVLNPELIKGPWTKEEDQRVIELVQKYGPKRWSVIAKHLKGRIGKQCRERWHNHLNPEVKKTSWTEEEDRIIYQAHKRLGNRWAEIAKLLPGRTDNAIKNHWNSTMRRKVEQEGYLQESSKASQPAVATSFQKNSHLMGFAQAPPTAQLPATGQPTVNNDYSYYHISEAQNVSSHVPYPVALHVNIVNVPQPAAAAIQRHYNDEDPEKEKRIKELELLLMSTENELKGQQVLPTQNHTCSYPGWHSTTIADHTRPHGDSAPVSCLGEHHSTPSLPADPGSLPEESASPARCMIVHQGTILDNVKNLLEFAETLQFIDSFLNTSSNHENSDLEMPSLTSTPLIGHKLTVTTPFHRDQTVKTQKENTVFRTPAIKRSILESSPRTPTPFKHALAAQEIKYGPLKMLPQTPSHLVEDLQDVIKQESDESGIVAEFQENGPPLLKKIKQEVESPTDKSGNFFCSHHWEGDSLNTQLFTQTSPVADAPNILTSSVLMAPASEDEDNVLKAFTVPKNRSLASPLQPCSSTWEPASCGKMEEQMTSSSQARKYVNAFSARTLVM
Chain of Oxysterols receptor LXR-alpha (Homo sapiens) (Q13133 whole entry, looked up): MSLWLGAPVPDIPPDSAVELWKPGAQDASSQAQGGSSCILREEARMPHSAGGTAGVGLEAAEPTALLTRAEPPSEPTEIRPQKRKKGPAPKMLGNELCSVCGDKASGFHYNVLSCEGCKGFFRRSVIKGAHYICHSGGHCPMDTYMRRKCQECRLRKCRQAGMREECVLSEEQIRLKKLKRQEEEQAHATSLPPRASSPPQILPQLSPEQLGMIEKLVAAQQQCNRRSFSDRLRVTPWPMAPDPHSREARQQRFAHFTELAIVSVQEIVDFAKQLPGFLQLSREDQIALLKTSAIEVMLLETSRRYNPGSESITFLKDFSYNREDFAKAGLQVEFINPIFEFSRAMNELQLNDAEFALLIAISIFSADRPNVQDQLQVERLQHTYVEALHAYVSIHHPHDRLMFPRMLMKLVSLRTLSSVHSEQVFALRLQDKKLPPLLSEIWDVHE
Chain of Hepatocyte nuclear factor 4-alpha (Homo sapiens) (P41235 whole entry, looked up, the tested form may be a part): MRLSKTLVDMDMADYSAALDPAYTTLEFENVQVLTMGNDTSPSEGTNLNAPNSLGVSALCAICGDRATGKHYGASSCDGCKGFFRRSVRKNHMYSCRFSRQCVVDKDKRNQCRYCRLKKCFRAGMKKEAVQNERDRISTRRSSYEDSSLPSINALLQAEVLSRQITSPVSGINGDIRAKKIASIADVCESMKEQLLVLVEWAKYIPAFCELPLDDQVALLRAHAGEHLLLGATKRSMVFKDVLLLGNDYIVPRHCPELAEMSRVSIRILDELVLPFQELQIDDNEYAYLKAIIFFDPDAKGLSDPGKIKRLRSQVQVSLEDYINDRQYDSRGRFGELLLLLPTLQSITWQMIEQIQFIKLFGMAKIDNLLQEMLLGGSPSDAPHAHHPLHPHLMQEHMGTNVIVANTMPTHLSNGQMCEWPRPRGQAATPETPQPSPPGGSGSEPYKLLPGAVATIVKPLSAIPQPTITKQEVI

On to `C=CC(C)(O)CCC=C(C)C` (stereo not drawn), for which the result in experiment [1], in experiment [2], in experiment [3], in experiment [4], in experiment [5] and in experiment [6] was inactive. Also, the compound was called inactive in [7], in [8] and in [9].
As to `C=Cc1ccncc1`, the compound was called inactive in [1], in experiment [2], in experiment [3] and in [4]. Besides, the AC50 in experiment [10] is 84.1 µM (active); in experiment [7] it was 30.8 µM (active); in experiment [8] it was 37.5 µM (active); in experiment [9] it was 21.8 µM (active).
With `CC1CCC(C(C)C)C(O)C1` (stereo not drawn), the compound was called inactive in experiment [1], in [2], in experiment [3], in experiment [4], in experiment [7] and in experiment [8]. Also, the compound was classed as inactive in experiment [9].
Regarding `CCC(Cl)C(Cl)C(Cl)CC(Cl)C(Cl)C(C)Cl` (stereo not drawn), the half-maximal activity concentration (AC50) in experiment [1] was 11 µM (active). In addition, the compound was called inactive in experiment [2], in experiment [3], in experiment [10], in experiment [4], in experiment [5] and in [7]. For the same compound, the result in experiment [8] was inactive.
With `[Cl][Au]([Cl])[Cl]`, the result in experiment [1], in [2], in experiment [3], in experiment [10], in experiment [4] and in [5] was inactive. In addition, the result in experiment [7] and in experiment [9] was inactive. Further, the AC50 in experiment [8] is 147 µM (active).
Turning to `CCCCCCC(O)CCCCCCCCCCC(=O)O` (stereo not drawn), the compound was called inactive in experiment [1], in [2], in experiment [3], in experiment [4], in experiment [5] and in experiment [6]. Also, the call in [7] was inactive.
For the compound `Oc1ccc2cc(SSc3ccc4cc(O)ccc4c3)ccc2c1`, the outcome in experiment [1], in experiment [2], in [3], in experiment [10], in experiment [4] and in experiment [5] was inactive. Also, the compound was called inactive in [7] and in experiment [8]. Further, the half-maximal activity concentration (AC50) in experiment [9] is 34.1 µM (active).
Turning to `Cc1cc(=O)oc2cc(N(C)C)ccc12`, the outcome in experiment [1], in [2], in experiment [3], in [4], in experiment [5] and in experiment [7] was inactive. In addition, the result in experiment [8] and in [9] was inactive.
On to `O=C(O)CCCCCCCCC(=O)O`, for which the call in [1], in [2], in experiment [3], in experiment [10], in experiment [4] and in experiment [7] was inactive. For the same compound, in experiment [9], the compound was classed as inactive.
Consider `CCCCOC(=O)CCCCCCCC(=O)OCCCC`, for which the compound was called inactive in experiment [1], in experiment [2], in [3], in experiment [4], in experiment [5] and in experiment [6]. Further, the compound was classed as inactive in experiment [7], in experiment [8] and in experiment [9].
For `c1ccc(CCc2ccccc2)cc1`, the outcome in [1], in [2], in [3], in [10], in experiment [4] and in [5] was inactive. In addition, the call in experiment [6], in experiment [7], in experiment [8] and in experiment [9] was inactive.
With `COS(=O)(=O)O`, the compound was classed as inactive in experiment [1], in experiment [2], in experiment [3], in [10], in experiment [4] and in [7]. Also, the outcome in experiment [8] and in experiment [9] was inactive.
Regarding `N#Cc1cscn1`, the result in experiment [1], in experiment [2], in experiment [10], in [4], in experiment [6] and in [7] was inactive. Also, the outcome in experiment [8] and in [9] was inactive.
In the case of `Cc1ncc[nH]1`, the result in experiment [1], in experiment [2], in experiment [10], in [4], in experiment [5] and in [7] was inactive. The compound was classed as inactive in experiment [8] and in experiment [9].
For `C=C1CC[C@H](O)C/C1=C/C=C1\CCC[C@]2(C)[C@@H]([C@H](C)/C=C/[C@H](C)C(C)C)CC[C@@H]12`, the call in experiment [1], in experiment [2], in experiment [4], in experiment [5], in experiment [7] and in experiment [8] was inactive. Moreover, the call in experiment [9] was inactive.
In the case of `COc1cc(Cl)c(OC)cc1N`, the call in experiment [1], in [2], in experiment [10], in experiment [4], in experiment [7] and in experiment [8] was inactive. For the same compound, the compound was classed as inactive in experiment [9].
As to `CCOC(=O)CC(C)O` (stereo not drawn), the call in experiment [1], in experiment [2], in experiment [10], in [5], in experiment [7] and in experiment [8] was inactive.
As to `C=COCCOCCOC=C`, the call in experiment [1], in [2], in experiment [10], in experiment [5], in experiment [6] and in experiment [7] was inactive. For the same compound, the compound was called inactive in experiment [8] and in [9].
Turning to `OCc1ccc(Cl)cc1Cl`, the compound was classed as inactive in experiment [1], in experiment [2], in experiment [10], in experiment [4], in experiment [7] and in [8]. In experiment [9], the outcome was inactive.
Regarding `CCOC(=O)c1ccc(N)cc1`, the compound was called inactive in [1], in experiment [2], in experiment [10], in experiment [5], in experiment [7] and in [8]. In [9], the compound was called inactive.
As for `O=C1CCCC=CCCCCCCCCCC1`, the call in [1], in [2], in [4], in experiment [7], in [8] and in [9] was inactive.
`CC(C=O)Cc1ccc(C(C)(C)C)cc1` (stereo not drawn): the compound was called inactive in experiment [1], in [2], in experiment [4], in experiment [5], in experiment [7] and in experiment [8].
Consider `C[C@H]1C[C@@H](O)CC(C)(C)C1`, for which the call in experiment [1], in [2], in experiment [10], in [5], in experiment [6] and in [7] was inactive. For the same compound, the compound was classed as inactive in experiment [8] and in [9].
Take `CCCC[P+](CCCC)(CCCC)CCCC`: the compound was called inactive in [1], in [2], in experiment [5], in experiment [7], in [8] and in [9].
Regarding `c1ccc2[nH]cnc2c1`, the outcome in [1], in [2], in [10], in experiment [5], in experiment [6] and in [7] was inactive. Further, the compound was classed as inactive in experiment [8] and in experiment [9].
Turning to `CC(=O)O[C@H]1C[C@@H]2CC[C@@]1(C)C2(C)C`, the result in experiment [1], in [2], in experiment [4], in experiment [5], in [7] and in experiment [9] was inactive.
For `CCC1(C)NC(=O)NC1=O` (stereo not drawn), the outcome in [1], in [2], in [4], in experiment [7], in experiment [8] and in experiment [9] was inactive.
Consider `CC=Cc1ccc(OC)c(OC)c1`, for which the outcome in experiment [1], in [2], in [10], in [5], in [7] and in experiment [9] was inactive.
Consider `CCOC(=O)CN`, for which the result in experiment [1], in [2], in experiment [10], in [4], in experiment [7] and in experiment [8] was inactive. In addition, the compound was classed as inactive in [9].
Consider `CCOC(=O)COC(=O)c1cc(Oc2ccc(C(F)(F)F)cc2Cl)ccc1[N+](=O)[O-]`, for which the outcome in experiment [1], in [2], in experiment [10], in experiment [5], in experiment [7] and in experiment [8] was inactive. The outcome in experiment [9] was inactive.

The values are drawn from PubChem BioAssay (EPA / NIEHS).
